The structures appear in SMILES notation. The whole screen tested about 62,000 compounds, of which about 40 (0.06%) were called active. The sample as a whole holds a higher share of actives than the screen did. Values without a mark were called inactive. Rule as the data show it: active = inhibition above about 22% (passing the limit was not always enough); inconclusive = no clear call, values can overlap the other calls.

The target in this test is Cathepsin B (Homo sapiens) (UniProt P07858). The test is described as follows: human cathepsin B blockade, pooled library – biochemical, compound mixtures, AMC fluorescence, primary screen (AID 488).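 Also: 0% = enzyme without compound and 100% = no enzyme blank.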 The conditions noted are these: Purified cathepsin B, AMC dipeptide fluorescence, active compounds read high,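 ten-compound pools at 5 µM per compound and 50 µM total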.
The term inhibition denotes the drop in the measured response relative to a control, in per cent. As to `CCC1Oc2ccc(Cl)cc2N(CC(=O)O)C1=O` (stereo unspecified), the inhibition is 4.82%.
In the case of `Cc1ccc(C2c3c(oc4ccc(C)cc4c3=O)C(=O)N2CCCN2CCOCC2)cc1` (stereo unspecified), the inhibition is 3.25%.
Consider `CCOC(=O)c1ccc2[nH]c(C)c(CN3CCN(C)CC3)c(=O)c2c1`, for which the inhibition was 6.62%.
As for `O=C(NC(c1ccccc1)c1ccccc1)N1CCN(CCO)CC1`, the figure is 3.62%; as for `COc1ccc(C(C)=O)cc1COC(=O)Cn1cnc2ccccc2c1=O`, -0.265%; as for `CN(CCCC(=O)Nc1nccs1)S(=O)(=O)c1ccc(Cl)cc1`, 3.83%.
As for `O=c1[nH]nc(CSCc2ccccc2Cl)[nH]1`, the figure is 4.72%; as for `CCCS(=O)(=O)N1CCCC(C(=O)NCCN2CCCCC2C)C1` (stereo unspecified), 3.97%.
In the case of `CCN(C(=O)CSc1ncn[nH]1)c1cccc2ccccc12`, the inhibition was 5.46%.
In the case of `COc1ccc(-c2ccnc(SCC(=O)N3CCOCC3)n2)cc1`, the inhibition is -0.81%.
Then `COC(=O)c1cc(C(=O)CSc2nc(C)cc(C)n2)ccc1O`, with 1.56%; and `CC1=CC(C)(C)N(C(=O)CSc2nnc(-c3ccccc3)o2)c2ccc(C)cc21`, with 1.93%; and `O=C(OCc1ccccc1F)c1ccc2c(c1)OCCO2`, with 8.22%.
`O=C1c2oc3ccc(Br)cc3c(=O)c2C(c2cccc(F)c2)N1CCO` (stereo unspecified): the inhibition is -5.69%.
With `Cn1c(=O)c2c(n(Cc3ccccc3)c1=O)NC(=O)C2CC(=O)N1CCc2ccccc2C1` (stereo unspecified), the inhibition was 0.76%.
In the case of `C=CCC(NCCCO)c1cccc(OC)c1OC` (stereo unspecified), the inhibition is 0.355%.
As for `Cc1nc2cc(S(=O)(=O)C(F)(F)F)ccc2s1`, the figure is 1.09%.
Then `Cc1cccc(OCc2nnc(SCn3nnc4ccccc4c3=O)o2)c1`, with -0.48%.
Turning to `CCN1CCN(c2c(Cl)cccc2NC(=O)c2ccc(Br)o2)CC1`, the inhibition is 5.68%.
Turning to `Cc1cc(Cl)c(S(=O)(=O)NCc2cccnc2)cc1OCC(N)=O`, the inhibition was 7.41%.
As to `CCOC(=O)c1c(CN2CCOCC2)n(-c2ccccc2)c2ccc(O)cc12`, the inhibition was 4.31%.
As for `COC(=O)c1cc(OC)c(OC)cc1NC(=O)C1CCCO1` (stereo unspecified), the figure is -0.18%; as for `CCOC(=O)COc1ccc(Cl)cc1C1NC(=O)NC(C)=C1C(C)=O` (stereo unspecified), -5.4%.
As for `COc1cccc(NS(=O)(=O)c2ccc3[nH]cc(C(=O)NCCCOC(C)C)c(=O)c3c2)c1`, the figure is 5.5%.
`NC(=O)C1CCN(C(=O)c2ccc(C(F)(F)F)cc2)CC1`: the inhibition is -1.58%.
For the compound `CCOC(=O)c1cc2occc2n1CC(=O)N1CCN(C(=O)c2ccco2)CC1`, the inhibition was 0.785%.
As to `CCCCNC(=O)c1ccccc1NC(=O)c1ccccc1N(C)S(C)(=O)=O`, the inhibition is 7.15%.
Turning to `Cc1cc(NC(=O)COn2nnc3ccccc32)no1`, the inhibition was 1.15%.
As for `COc1cc2c(cc1NC(=O)CN1CCN(S(=O)(=O)c3ccc(F)cc3)CC1)oc1ccccc12`, the figure is 2.98%; as for `O=C(Nc1ccc(Cl)cc1)c1ccsn1`, -2.12%; as for `Cc1noc(C)c1S(=O)(=O)Nc1ccc(C(=O)O)cc1`, 5.64%.
Then `CC(C)C[C@H](NC(=O)[C@@H]1O[C@H]1C(=O)O)C(=O)NCCCCN=C(N)N`, with 99.7% (active); and `CN(C(=O)c1ccccn1)c1nnc(-c2ccccn2)s1`, with 4.35%.
As for `O=C(O)CCN1C(=O)CC2(CCCCC2)C1=O`, the figure is -0.755%; as for `Cc1ccc(C(=O)CSc2nnc(Cn3nnc4ccccc43)n2C)cc1`, -0.39%.
Regarding `COc1ccc(NC(=O)Nc2cccc3cccnc23)cc1`, the inhibition was 3.29%.
Regarding `CCc1ccccc1NC(=O)CSc1nnc([C@@H](NC(=O)OC(C)(C)C)C(C)C)o1`, the inhibition was 5.22%.
Then `CC(=O)c1c(C)[nH]c(C(=O)NCCCN2CCCC2)c1C`, with 3.25%; and `COc1ccc2c(c1)C=CC1(O2)N(CCO)c2ccccc2C1(C)C` (stereo unspecified), with 2.88%.
As for `Cc1ccc(N2CCN(S(=O)(=O)c3ccc(F)cc3)CC2)c(C)c1`, the figure is -2.33%.
As for `COCCOC(=O)C1=C(C)N=c2s/c(=C\c3cccs3)c(=O)n2C1c1cccs1` (stereo unspecified), the figure is 5.37%.
Take `CC1(C)Oc2ccc(C(=O)N3CCOCC3)cc2N(CC(=O)Nc2ccccc2)C1=O`: the inhibition was -0.39%.
In the case of `COC(=O)Nc1ncc(CN2C(=O)c3ccccc3C2=O)s1`, the inhibition was -2.69%.
Take `CCCOc1ccc(NC(=O)C2CCCNC2=O)cc1` (stereo unspecified): the inhibition was 0.055%.
In the case of `CCOc1cc(-c2nc3cc(C)ccn3c2NCC2CCCO2)ccc1O` (stereo unspecified), the inhibition is -4.66%.
`Oc1ccc(-c2csc(Nc3cccnc3)n2)cc1`: the inhibition was 2.75%.
